# Results from the supplement of paper PMC12645437, “Orthogonal IMiD-Degron Pairs Induce Selective Protein Degradation in Cells” (ACS Chemical Biology, 2025).
# The full ranking holds about 8,300 sequences; the median of “log2 fold change of degron read counts, EGFP-low vs EGFP+ sorted cells (limma voom), compound-induced degradation” is about -1.1, and the highest 2% start at about 3.2. This excerpt belongs to a sample that is enriched for the highest values.
# T1: CRBN, Q96SW2
# T1 chain: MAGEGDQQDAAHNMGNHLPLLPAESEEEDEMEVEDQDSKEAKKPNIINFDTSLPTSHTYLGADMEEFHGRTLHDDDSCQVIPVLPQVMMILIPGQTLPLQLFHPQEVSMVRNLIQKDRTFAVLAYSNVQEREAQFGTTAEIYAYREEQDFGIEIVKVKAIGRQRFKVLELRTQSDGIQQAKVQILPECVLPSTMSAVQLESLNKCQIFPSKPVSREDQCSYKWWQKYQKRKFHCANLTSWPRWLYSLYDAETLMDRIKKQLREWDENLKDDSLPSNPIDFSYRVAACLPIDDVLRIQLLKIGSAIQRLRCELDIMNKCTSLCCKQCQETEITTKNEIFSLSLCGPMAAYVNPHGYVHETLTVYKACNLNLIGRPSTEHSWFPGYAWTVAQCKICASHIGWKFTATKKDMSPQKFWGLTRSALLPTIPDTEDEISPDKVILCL
# Molecular target: T1, CRBN, Q96SW2
# Assay: log2 fold change of degron read counts, EGFP-low vs EGFP+ sorted cells (limma voom), compound-induced degradation; higher = more compound-induced degradation of the degron-EGFP fusion; degrons are variants of IKZF1/3 zinc finger 2; compound dose not given here
# Conditions: Jurkat, 18 h
# [1] = compound: compound 19 (5-tert-butyl-thalidomide)
# [2] = compound: compound 22 (5-morpholino-thalidomide)
# [3] = compound: compound 33 (diphenyl IMiD analogue)
# 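Note: pooled lentiviral library of zinc finger degron-EGFP fusions in mCherry-positive Jurkat cells, FACS-sorted after compound exposure, with degron abundance counted by next-generation sequencing.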
Sequence,log2 fold change of degron read counts [1],log2 fold change of degron read counts [2],log2 fold change of degron read counts [3],log2 fold change of degron read counts (compound: thalidomide)
"FTCPQCGAWFTQKGNLLRHIKL [46F_47T_49P_50Q_52G_53A_54W_55F_67L_, Q9UKT9]",-1.97,-1.41,0.47,-0.222
"FHCPICGHTFTQKGNLLRHIKL [46F_47H_49P_50I_52G_53H_54T_55F_67L_, Q9UKT9]",-2.42,-2.36,-1.31,-1.65
"FQCNQCGHKFTQKGNLLRHIKL [46F_47Q_49N_50Q_52G_53H_54K_55F_67L_, Q9UKT9]",-3.13,-3.72,-2.89,-2.56
"FICEICGRSFTQKGNLLRHIKL [46F_47I_49E_50I_52G_53R_54S_55F_67L_, Q9UKT9]",-2.87,-2.13,-1.31,-0.772
"FYCEICGRYFTQKGNLLRHIKL [46F_47Y_49E_50I_52G_53R_54Y_55F_67L_, Q9UKT9]",1.09,0.388,-0.525,-1.2
"FRCNICGACFTQKGNLLRHIKL [46F_47R_49N_50I_52G_53A_54C_55F_67L_, Q9UKT9]",-1.25,-0.613,0.532,0.406
"FWCNICGACFTQKGNLLRHIKL [46F_47W_49N_50I_52G_53A_54C_55F_67L_, Q9UKT9]",2.95,3.36,1.98,0.445
"FSCNICGACFTQKGNLLRHIKL [46F_47S_49N_50I_52G_53A_54C_55F_67L_, Q9UKT9]",0.632,1.69,2.11,1.06
"FQCNICGACFTQKGNLLRHIKL [46F_47Q_49N_50I_52G_53A_54C_55F_67L_, Q9UKT9]",-0.735,1.82,1.65,3.38
"FKCNICGACFTQKGNLLRHIKL [46F_47K_49N_50I_52G_53A_54C_55F_67L_, Q9UKT9]",-1.31,-2.26,-2.53,-1.43
"FYCNICGACFTQKGNLLRHIKL [46F_47Y_49N_50I_52G_53A_54C_55F_67L_, Q9UKT9]",2.86,3.15,1.94,0.278
"FVCDQCGAFFTQKGNLLRHIKL [46F_47V_49D_50Q_52G_53A_54F_55F_67L_, Q9UKT9]",-2.6,-2.32,-2.12,-2.19
"FFCSVCGHPFTQKGNLLRHIKL [46F_47F_49S_50V_52G_53H_54P_55F_67L_, Q9UKT9]",-0.493,-1.26,-1.56,-1.25
"FWCPVCGAHFTQKGNLLRHIKL [46F_47W_49P_50V_52G_53A_54H_55F_67L_, Q9UKT9]",2.57,3.79,1.99,0.84
"FMCPVCGAHFTQKGNLLRHIKL [46F_47M_49P_50V_52G_53A_54H_55F_67L_, Q9UKT9]",-0.687,0.177,2.13,0.77
"FACPVCGAHFTQKGNLLRHIKL [46F_47A_49P_50V_52G_53A_54H_55F_67L_, Q9UKT9]",2.93,1.05,0.871,0.221
"FVCPVCGAHFTQKGNLLRHIKL [46F_47V_49P_50V_52G_53A_54H_55F_67L_, Q9UKT9]",-0.62,1.87,1.15,2.07
"FDCPVCGAHFTQKGNLLRHIKL [46F_47D_49P_50V_52G_53A_54H_55F_67L_, Q9UKT9]",2.9,1.04,0.819,1.19
"FQCPVCGAHFTQKGNLLRHIKL [46F_47Q_49P_50V_52G_53A_54H_55F_67L_, Q9UKT9]",-0.252,1.64,1.32,3.27
"FRCPVCGAHFTQKGNLLRHIKL [46F_47R_49P_50V_52G_53A_54H_55F_67L_, Q9UKT9]",-0.862,-0.227,0.973,0.478
"FGCPVCGAHFTQKGNLLRHIKL [46F_47G_49P_50V_52G_53A_54H_55F_67L_, Q9UKT9]",2.85,0.903,1.38,0.174
"FYCPVCGAHFTQKGNLLRHIKL [46F_47Y_49P_50V_52G_53A_54H_55F_67L_, Q9UKT9]",2.89,3.48,2.31,0.928
"LACEICGFLCTQKGNLLRHIKL [46L_47A_49E_50I_52G_53F_54L_55C_67L_, Q9UKT9]",0.343,-0.688,-1.12,-0.901
"FGCDICGAFFTQKGNLLRHIKL [46F_47G_49D_50I_52G_53A_54F_55F_67L_, Q9UKT9]",0.984,-0.922,1.74,-1.18
"FECPICGHKFTQKGNLLRHIKL [46F_47E_49P_50I_52G_53H_54K_55F_67L_, Q9UKT9]",-3.48,-2.51,-2.67,-1.19
"FDCEICGRLFTQKGNLLRHIKL [46F_47D_49E_50I_52G_53R_54L_55F_67L_, Q9UKT9]",-2.24,-1.71,-0.0163,-0.815
"FWCDICGATFTQKGNLLRHIKL [46F_47W_49D_50I_52G_53A_54T_55F_67L_, Q9UKT9]",2.74,3.05,0.604,-1.08
"FGCEICGREFTQKGNLLRHIKL [46F_47G_49E_50I_52G_53R_54E_55F_67L_, Q9UKT9]",-2.14,-2.75,-2.14,-2.84
